A number with no mark means an inactive call.
Test system: Vero E6 infected with SARS-CoV-2
Assay: inhibition of SARS-CoV-2 cytopathic effect; higher = more antiviral protection, active = above 15
Details: 48 h

C1COC(NC(C2CC2)C2CC2)=N1 [rilmenidine] was tested, and the “inhibition of SARS-CoV-2 cytopathic effect” value (“inhibition” for short) (1 nM) was 2.93%, the “inhibition” value (8.33 nM) was 3.39% and the “inhibition” value (100 nM) was -2.62%. The “inhibition” value (833.33 nM) was -3.95% and the “inhibition” value (10000 nM) was -6.59%.
With O=C(Nc1cccc(Cl)c1)c1ccccn1 the “inhibition” value (1 nM) was 0.86%, the “inhibition” value (8.33 nM) was -0.89% and the “inhibition” value (100 nM) was -2.59%. The “inhibition” value (833.33 nM) was 0.62% and the “inhibition” value (10000 nM) was 0.73%.
With COC(=O)[C@H](Cc1ccccc1)NC(=O)[C@@H](N)CC(=O)O [aspartame] the “inhibition” value (1 nM) was -0.23%, the “inhibition” value (8.33 nM) was -0.6% and the “inhibition” value (100 nM) was 0.53%. The “inhibition” value (833.33 nM) was -1.78% and the “inhibition” value (10000 nM) was 0.85%.
CCC(C)(C)c1ccc(CC(C)CN2C[C@@H](C)O[C@@H](C)C2)cc1 (stereo not given in full) [amorolfine] was tested, and the “inhibition” value (1 nM) was 1.24%, the “inhibition” value (8.33 nM) was 0.11% and the “inhibition” value (100 nM) was 1.63%. For the same molecule, the “inhibition” value (833.33 nM) was 3.07% and the “inhibition” value (10000 nM) was 1.19%.
For NCC(=O)N1C[C@H](NC(=O)c2ccccc2)C[C@H]1C(=O)O [danegaptide], the “inhibition” value (1 nM) was -2%, the “inhibition” value (8.33 nM) was -0.68% and the “inhibition” value (100 nM) was 1.14%. For the same molecule, the “inhibition” value (833.33 nM) was -0.88% and the “inhibition” value (10000 nM) was 3.55%.
Cc1ccc(-n2nc(C(C)(C)C)cc2NC(=O)Nc2ccc(OCCN3CCOCC3)c3ccccc23)cc1 [doramapimod] was tested, and the “inhibition” value (1 nM) was -2.22%, the “inhibition” value (8.33 nM) was 1.14% and the “inhibition” value (100 nM) was -0.73%. For the same molecule, the “inhibition” value (833.33 nM) was 4.29% and the “inhibition” value (10000 nM) was 8.03%.
With CCCCCCCCCCC(CO)CCCCCCCC (stereo not given) [2-octyldodecan-1-ol] the “inhibition” value (1 nM) was 1.79%, the “inhibition” value (8.33 nM) was -0.7% and the “inhibition” value (100 nM) was 0.48%. The “inhibition” value (833.33 nM) was 0.76% and the “inhibition” value (10000 nM) was 0.34%.
For Cn1c(=O)c2c(ncn2CCOC(=O)C(C)(C)Oc2ccc(Cl)cc2)n(C)c1=O [etofylline-clofibrate], the “inhibition” value (1 nM) was 4.94%, the “inhibition” value (8.33 nM) was 3.79% and the “inhibition” value (100 nM) was 1.68%. The “inhibition” value (833.33 nM) was 2.56% and the “inhibition” value (10000 nM) was -0.53%.
For O=C1c2ccccc2C(=O)c2ccccc21 [anthraquinone], the “inhibition” value (1 nM) was -2.37%, the “inhibition” value (8.33 nM) was -0.48% and the “inhibition” value (100 nM) was -1.17%. The “inhibition” value (833.33 nM) was 1.54% and the “inhibition” value (10000 nM) was 0.18%.
For CC(C)(C)Cn1c(N)nc2ccc(-c3[nH]c(C(C)(C)C)nc3-c3ccc(F)cc3)nc21, the “inhibition” value (1 nM) was 2.2%, the “inhibition” value (8.33 nM) was -0.57% and the “inhibition” value (100 nM) was -1.43%. For the same molecule, the “inhibition” value (833.33 nM) was 11.8% and the “inhibition” value (10000 nM) was 55.2% (active).
CCC(CO)(C(=O)OC1CC2CCC(C1)[N+]2(C)C)c1ccccc1 (stereo not given) [troventol] was tested, and the “inhibition” value (1 nM) was 1.78%, the “inhibition” value (8.33 nM) was 6.67% and the “inhibition” value (100 nM) was 0.13%. The “inhibition” value (833.33 nM) was -1.03% and the “inhibition” value (10000 nM) was 2.53%.
COc1nc(C)nc(Cl)c1NC1=NCCN1 [moxonidine] was tested, and the “inhibition” value (1 nM) was -0.54%, the “inhibition” value (8.33 nM) was 1.98% and the “inhibition” value (100 nM) was -1.9%. For the same molecule, the “inhibition” value (833.33 nM) was -2.44% and the “inhibition” value (10000 nM) was -1.74%.
For CCC(CC)(NC(=O)C(C)C)C(=O)N[C@@H](CCCNC(=N)N)C(=O)NC1(C(=O)NC(c2ccc(F)cc2)c2ccc(F)cc2)CCCC1, the “inhibition” value (1 nM) was -0.92%, the “inhibition” value (8.33 nM) was -1.15% and the “inhibition” value (100 nM) was -1.6%. The “inhibition” value (833.33 nM) was 0.7% and the “inhibition” value (10000 nM) was -3.48%.
With CSC[C@H](N)C(=O)O [S-methylcysteine] the “inhibition” value (1 nM) was 4.21%, the “inhibition” value (8.33 nM) was 3.63% and the “inhibition” value (100 nM) was 1.96%. For the same molecule, the “inhibition” value (833.33 nM) was -0.82% and the “inhibition” value (10000 nM) was 0.31%.
With Cc1cc(CN)cc(C)c1NC(=O)c1ccc(-c2cc(Cl)ccc2Cl)o1 the “inhibition” value (1 nM) was -1.09%, the “inhibition” value (8.33 nM) was 1.98% and the “inhibition” value (100 nM) was 3.29%. For the same molecule, the “inhibition” value (833.33 nM) was -1.5% and the “inhibition” value (10000 nM) was 66.2% (active).
With CCCCNNC(=O)c1ccc(Br)cc1 the “inhibition” value (1 nM) was 2.76%, the “inhibition” value (8.33 nM) was 1.2% and the “inhibition” value (100 nM) was 2.26%. The “inhibition” value (833.33 nM) was 3.31% and the “inhibition” value (10000 nM) was -5.28%.
CC(C)(C)c1ccc(C(O)CCCN2CCC(C(O)(c3ccccc3)c3ccccc3)CC2)cc1 (stereo not given) [terfenadine] was tested, and the “inhibition” value (1 nM) was 1.94%, the “inhibition” value (8.33 nM) was -2.95% and the “inhibition” value (100 nM) was -0.52%. For the same molecule, the “inhibition” value (833.33 nM) was -3.56% and the “inhibition” value (10000 nM) was -21.1%.
With Oc1c(Cl)cc(Cl)c(Cl)c1Cc1c(O)c(Cl)cc(Cl)c1Cl [hexachlorophene] the “inhibition” value (1 nM) was 0.56%, the “inhibition” value (8.33 nM) was 1.77% and the “inhibition” value (100 nM) was 0.2%. The “inhibition” value (833.33 nM) was 2.38% and the “inhibition” value (10000 nM) was 8.62%.
In the case of O=C(O)c1ccc(N2C(=O)/C(=C/c3ccc(-c4ccc([N+](=O)[O-])cc4)o3)C=C2c2ccccc2)cc1, the “inhibition” value (1 nM) is reported as -2.98%, the “inhibition” value (8.33 nM) is reported as -0.14% and the “inhibition” value (100 nM) is reported as 1.72%. The “inhibition” value (833.33 nM) was -6.51% and the “inhibition” value (10000 nM) was -0.18%.
In the case of NCCCNCCCCNCCCN [spermine], the “inhibition” value (1 nM) is reported as 1.74%, the “inhibition” value (8.33 nM) is reported as -5.72% and the “inhibition” value (100 nM) is reported as -0.71%. The “inhibition” value (833.33 nM) was -2% and the “inhibition” value (10000 nM) was 2.37%.
With Cc1cc(C(=O)NOCCO)c(Nc2ccc(I)cc2F)n(C)c1=O the “inhibition” value (1 nM) was -2.17%, the “inhibition” value (8.33 nM) was -8.75% and the “inhibition” value (100 nM) was -12%. For the same molecule, the “inhibition” value (833.33 nM) was -15.5% and the “inhibition” value (10000 nM) was -16.9%.
For CO[C@H]1C[C@H](O[C@@H]2/C(C)=C/C[C@@H]3C[C@@H](C[C@]4(CC[C@H](C)[C@@H](C5CCCCC5)O4)O3)OC(=O)[C@@H]3C=C(C)/C(=N/O)[C@H]4OC/C(=C\C=C\[C@@H]2C)[C@]43O)O[C@@H](C)[C@@H]1O [selamectin], the “inhibition” value (1 nM) was -1.61%, the “inhibition” value (8.33 nM) was 0.4% and the “inhibition” value (100 nM) was -0.73%. The “inhibition” value (833.33 nM) was 2.72% and the “inhibition” value (10000 nM) was 16.1% (active).

Source: the supplement of paper PMC13380429
